Measured values from PubChem BioAssay AID525 (The Scripps Research Institute Molecular Screening Center, 2006).
Hit rate of the full screen: of about 65,000 compounds, about 360 (0.55%) were called active. The full list was thinned out, with actives kept by preference. A number with no mark means an inactive call.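 Rule for the calls: active = inhibition above the mean inhibition of all tested compounds plus 3 SD (cut at about 48% in these data); inactive = the rest.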

Target: Steroidogenic factor 1 (Homo sapiens) (UniProt Q13285)
Sequence (Q13285 whole entry, looked up, the tested form may be a part): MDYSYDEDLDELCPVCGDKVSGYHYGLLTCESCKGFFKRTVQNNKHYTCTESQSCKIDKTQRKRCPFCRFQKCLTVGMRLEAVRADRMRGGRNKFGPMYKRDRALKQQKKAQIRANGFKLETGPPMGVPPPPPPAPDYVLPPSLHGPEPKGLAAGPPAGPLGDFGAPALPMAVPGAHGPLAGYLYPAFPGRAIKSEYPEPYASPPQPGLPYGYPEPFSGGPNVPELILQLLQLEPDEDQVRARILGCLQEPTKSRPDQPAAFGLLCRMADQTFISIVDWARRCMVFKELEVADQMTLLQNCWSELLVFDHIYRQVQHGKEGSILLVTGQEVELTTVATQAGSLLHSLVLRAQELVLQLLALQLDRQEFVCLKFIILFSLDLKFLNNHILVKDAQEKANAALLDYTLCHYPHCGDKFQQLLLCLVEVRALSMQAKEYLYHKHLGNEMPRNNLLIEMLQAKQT
Experiment: suppressors of SF-1 driven luciferase transcription – cell-based, CHO-K1, Gal4-SF-1 LBD, luciferase luminescence, primary screen (AID 525);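 note: 0% = SF-1 transfected cells with DMSO and 100% = mock-transfected cells lacking SF-1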
Settings: CHO-K1 Gal4-SF-1 LBD luciferase reporter; at 10 µM; active compounds read high

SMILES | inhibition
CCCCCN(C(=O)NC(=O)Nc1ccccc1OC)S(C)(=O)=O | -5.9%
CCc1ccc2oc(-c3ccc(N)cc3)nc2c1 | 50.8% (active)
Cc1cnc(NC(=O)CSc2nnc(-c3ccccc3)n2Cc2ccccc2)s1 | 13.7%
CCOC(=O)N1CCC(Nc2c(NCCN3CCN(c4cccc(Cl)c4)CC3)c(=O)c2=O)CC1 | -1.7%
COc1cccc(OC)c1C(=O)Nc1nnc(C(C)C)s1 | 5.1%
CCOC(=O)C1=C(C)N=c2s/c(=C\C(=O)OC)c(=O)n2C1c1ccc(OC)cc1 (stereo not drawn) | -6.9%
c1ccc(CSc2nnc(-c3ccco3)n2Cc2ccccc2)cc1 | -76%
Cn1c(=O)c2cn(-c3cccc4ccccc34)cc2n(C)c1=O | -21.5%
O=C(Nc1cccc(Cl)c1)OCc1ccccn1 | -33.6%
O=C(c1cccs1)N1CCN(C(=O)N2CCOCC2)CC1 | -0.9%
COc1ccc(Nc2cc(C)nc(-n3nc(C)cc3C)n2)cc1 | 53.7% (active)
CCOc1cc(C(=S)N2CCOCC2)ccc1O | 3.9%
COc1ccc(-c2cn3ccsc3n2)cc1 | -53.3%
CCCCOc1ccc(-c2ncc(C(=O)OCC)c(N)n2)cc1 | -49.8%
COc1ccc(-c2nc(-c3ccccc3)no2)c(OC)c1 | 82.9% (active)
CCCC(CCC(=O)OC)(C(=O)OCC)c1csc(N)n1 (stereo not drawn) | -13.3%
CCOC(=O)Cc1csc(NC(=O)C(C)(C)C)n1 | -20.2%
CC(Oc1ccc(Cl)cc1)C(=O)Nc1ncccn1 (stereo not drawn) | 16%
Cc1ccc(N2C(=O)c3ccccc3C2(O)c2ncc[nH]2)cc1 (stereo not drawn) | -6.1%
CN(C(=O)c1ccccn1)c1nnc(-c2ccccn2)s1 | -56.6%

SMILES | inhibition
N/C(=N\c1nc2ccccc2o1)NC(=O)C(Cc1ccccc1)N1C(=O)c2ccccc2C1=O (stereo not drawn) | 0.7%
COc1ccc(OC)c(Nc2nc(-c3ccc(O)c(O)c3)cs2)c1 | 85.3% (active)
Cc1cccc(NC(=O)c2ccc3ccccc3n2)n1 | -98.6%
CC(C)COC(=O)c1ccc(NC(=O)C2C3C=CC(C3)C2C(=O)O)cc1 (stereo not drawn) | -63.7%
O=C(Nc1ccccc1C(F)(F)F)c1cc(-c2ccc(O)cc2)on1 | -64.4%
C=C(C)CSc1nc(N)c2c3c(sc2n1)CCC3 | -51.4%
CC(=O)c1c(N2CCOCC2)nc(=S)n(-c2cc(C)ccc2C)c1C | -0.4%
Brc1cccc(-c2nnc3n2CCC3)c1 | 3.8%
COc1ccccc1NC(=O)CSc1nnc(Cc2cccn2C)n1-c1ccc(F)cc1 | 16.2%
Cc1nnc(SCC(=O)N(C(C)C)C(C)C)nc1C | 3.3%
COC(=O)c1ccccc1NC(=O)C1CCN(S(=O)(=O)c2cc(OC)ccc2OC)CC1 | 4.4%
O=C(CSc1nnc(-c2c[nH]c3ccccc23)n1-c1ccc(F)cc1)NCc1ccco1 | -15.6%
O=C(CCS(=O)(=O)c1ccccc1)Nc1nc2c(s1)CCCC2 | -3.7%
Cc1ccc(Cc2nc(-c3cccc(C)c3)no2)cc1 | -53.9%
COC(=O)c1ccc(NC(=O)C(C)N2C(=O)c3ccccc3C2=O)cc1 (stereo not drawn) | -11.5%
COC(=O)c1ccc(NCC(=O)c2ccccc2)cc1 | -68.7%
O=C(CS(=O)(=O)c1cn(Cc2cccc(F)c2)c2ccccc12)N1CCCCC1 | -5.4%
COc1ccc(-n2ncc3c(N4CCc5ccccc54)ncnc32)cc1 | -59.8%
CCOc1cccc(NC(=O)CC#N)c1 | -9.5%
COc1ccc(C)c2sc(=NC(=O)c3ccc(C#N)cc3)n(C)c12 | -42.4%

SMILES | inhibition
Cc1noc(NS(=O)(=O)c2ccc(N3CC(O)=C(c4ccccc4)C3=N)cc2)c1C | 10.1%
Cc1cc(C)c(NC(=O)CS(=O)CC(=O)Nc2cccnc2)c(C)c1 (stereo not drawn) | 2.2%
CC1CCCN(Cc2nc3c(c(=O)n(C)c(=O)n3C)n2CC(=O)c2ccccc2)C1 (stereo not drawn) | -26.7%
COc1cc(Cl)c(C)cc1NC(=O)CSc1nnc(-c2cccnc2)n1Cc1ccco1 | -10.6%
O=C(NCCCN1CCN(C2CCCCC2)CC1)Nc1ccccc1C(F)(F)F | -13.5%
CCC(C(=O)NC1CCCC1)N(C(=O)c1snc(C(N)=O)c1N)c1ccc2c(c1)OCCO2 (stereo not drawn) | -2.2%
COc1ccccc1-c1cc(C(=O)N2CCCCC2)no1 | -82.1%
CCC(=O)Oc1cccc(C(=O)Nc2ccc(-c3nnc(-c4ccco4)o3)cc2)c1 | -79.8%
c1c2c(cc3sc(N4CCCCC4)nc13)OCCO2 | 71.4% (active)
COc1ccc(CC(=O)Nc2ccc(-c3nnc(-c4ccccc4)o3)cc2)cc1 | 59.5% (active)
COc1ccc(N2CCN(CCNC(=O)CCN3C(=O)COc4ccccc43)CC2)cc1 | 11.5%
O=C(OC1CCOC1=O)c1ccc(-c2nc3ccccc3s2)s1 (stereo not drawn) | 59.9% (active)
COc1ccc(N2CCN(C(=O)CSc3ncnc4c3cnn4-c3ccc(OC)cc3)CC2)cc1 | -9%
CC1=C(C(=O)OCc2ccccc2)C(c2ccco2)n2ncnc2N1 (stereo not drawn) | 14.7%
CC[C@H]1CN2CCc3cc(OC)c(OC)cc3[C@@H]2C[C@@H]1C[C@H]1NCCc2cc(OC)c(OC)cc21 | 96% (active)
Cc1ccc(-n2c(SCC(=O)Nc3ccc4c(c3)OCO4)nnc2-c2ccoc2C)cc1 | 1%
COc1cccc(CN2C(=O)CCC2(C)C(=O)NC2CCCCCC2)c1 (stereo not drawn) | -6.9%
COc1ccc(OCCCC(=O)Nc2nnc(C3CCCO3)s2)cc1 (stereo not drawn) | -1.2%
